# Source: PubChem
# Most compounds without a hit are left out; they make up all but 2.2% or so of the library.
# AI-2 QS mod: Vibrio harveyi AI-2 quorum sensing modulators, primary screen, JMH597 strain, luminescence/OD600 ratio; Vibrio harveyi JMH597 AI-2 luminescence/OD600 ratio, 9 h; hits give low values; strain lacks LuxN and CqsS sensors; 0 = neutral-control median; 300,000 compounds, 0.4% hits; activity change, % at 7.5 µM; in the data active means activity change below about -75%, passing the limit was not always enough;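 further: luminescence divided by OD600 gain over 9 h not by final OD600 alone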
# HIF activator: HIF pathway transcriptional activators, primary screen, cell-based, U2OS HRE-luciferase, luminescence; U2OS HRE-luciferase reporter; normalized: DMSO 0%, desferrioxamine 100%; AID 1910, 2009; 300,000 compounds, 0.32% hits; activation, % at 7.5 µM (by protocol);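 active means mean activation of at least 10% of the iron chelator positive control signal, with at least half of replicates also reaching 10%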
# CHT PAM: CHT positive allosteric modulators, primary screen, cell-based, membrane potential dye, choline EC20 | High affinity choline transporter 1 (Homo sapiens), Q9GZV3 | CHT-expressing cells; hits give high values; LV-AA mutant CHT in HEK293 cells | B-score at 10 µM | 310,000 compounds, 0.49% hits;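 active means initial fluorescence not abnormally high and integrated response B-score, plate-corrected, over 3 SD above library mean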
# Target sequence (Q9GZV3 whole entry, looked up): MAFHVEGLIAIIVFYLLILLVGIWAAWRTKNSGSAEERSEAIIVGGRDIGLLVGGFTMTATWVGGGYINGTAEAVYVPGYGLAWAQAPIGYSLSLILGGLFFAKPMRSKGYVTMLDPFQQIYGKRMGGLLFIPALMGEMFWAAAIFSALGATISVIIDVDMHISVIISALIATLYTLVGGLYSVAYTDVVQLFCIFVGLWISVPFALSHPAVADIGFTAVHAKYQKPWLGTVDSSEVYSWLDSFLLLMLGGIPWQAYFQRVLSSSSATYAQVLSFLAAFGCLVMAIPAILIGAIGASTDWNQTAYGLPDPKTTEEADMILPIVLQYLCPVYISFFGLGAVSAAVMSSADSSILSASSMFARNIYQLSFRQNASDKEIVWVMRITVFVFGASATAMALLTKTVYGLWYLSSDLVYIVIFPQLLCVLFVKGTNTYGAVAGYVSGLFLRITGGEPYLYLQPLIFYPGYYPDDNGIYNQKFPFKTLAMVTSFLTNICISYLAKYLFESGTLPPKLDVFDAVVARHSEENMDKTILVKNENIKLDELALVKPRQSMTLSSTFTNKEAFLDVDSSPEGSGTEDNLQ
# CHT inh: inhibitors of human choline transporter CHT | CHT-expressing cells, membrane potential dye, choline response; hits give low values | B-score at 10 µM | 310,000 compounds, 0.86% hits;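 active means B-score over 3 SD under the library average, and starting fluorescence ratio not unusually high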;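 further: choline stimulus applied at its EC90 after an EC20 pre-addition; B-score computed on integrated fluorescence ratio after choline addition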
# Platelet DG rel: inhibitors of platelet dense granule secretion, primary screen, cell-based, MLPCN, human platelets | AID 1663, 2009 | human platelet-rich plasma, SFLLRN dense granule ATP release, luminescence | inhibition, %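 (compounds screened at 7.5 µM in platelet-rich plasma)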 | 300,000 compounds, 0.22% hits;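 active means mean replicate score, as percent of positive control, at or above 50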
# VLA-4 inh: inhibition in human VLA-4 binding assay, primary screen, VLA-4 allosteric modulator project, MLPCN library, flow cytometry, VLA-4 expressing cells. 330,000 compounds, 0.2% hits. inhibition, % (about 7 µM as worked out from the volumes in the protocol). Integrin alpha-4 (Homo sapiens), P13612. ligand binding flow cytometry; in the data active means inhibition above about 50%
# CHT inh conf: CHT inhibitors, confirmation, cell-based, membrane potential dye, duplicate. CHT-expressing cells, choline membrane potential dye; LV-to-AA substituted CHT, HEK293 cells. AID 493221, 2011. 2,400 compounds, 70% hits. CHT activity remaining % of control (hits give low values), % at 10 µM. shares compounds with CHT inh;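 active means choline transporter activity left, mean of duplicates at 10 µM, below buffer-only control mean minus 3 SD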;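 further: depolarization triggered by choline at its EC90 following an EC20 pre-addition; 0% = hemicholinium-3 full block and 100% = buffer-only control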
# HEK293 MPD ctr: membrane potential effects in parental HEK293, counter-screen for CHT inhibitor project, cell-based, membrane potential dye | shares compounds with CHT inh | choline response; active = decrease or increase beyond buffer ±3SD | membrane potential ratio readout (active if shifted either direction beyond buffer ±3SD; no single direction) at 10 µM | 2,400 compounds, 4% hits | AID 493222, 2011;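 further: parental cells lack the transporter so any hit is non-specific; ratio is peak minus trough fluorescence over baseline after EC90 choline challenge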
# The depositor's hits bear a star; i = inactive; ? = inconclusive; . = no result given.
SMILES,AI-2 QS mod,HIF activator,CHT PAM,CHT inh,Platelet DG rel,VLA-4 inh,CHT inh conf,HEK293 MPD ctr
Clc1ccc(-c2nnn(Cc3nc4ccccc4s3)n2)cc1,-31,3,i,i,3,-9,.,.
CCCNS(=O)(=O)c1cccc(C(=O)NC2CCCc3ccccc32)c1 (stereo not drawn),26,1,i,-12*,0,3,20%*,i
CC(C)(C)OC(=O)NCCCCCc1nnc(SCC(=O)Nc2cccc(Cl)c2)o1,18,0,i,-5.6*,-13,7,i,i
c1ccc(-c2nc(-c3ccccn3)no2)cc1,15,1,i,i,-10,1,.,.
COCC(=O)NC1(c2nnnn2CCOC(=O)Nc2ccc(Cl)cc2)CCCCC1,11,2,i,i,-7,-8,.,.
COc1cc(OC)c2c(-c3ccccc3)cc(=O)oc2c1C(CCN1CCCC1)c1ccc2c(c1)OCO2 (stereo not drawn),-6,0,i,-6.5*,-1,9,50%*,i
CCOC(=O)c1sc(NC(=O)CN2CCN(c3ccccc3)CC2)nc1C,25,-1,i,i,5,5,.,.
Cc1cc(=O)[nH]c(SCC(=O)Nc2ccc(F)cc2)c1C#N,7,0,i,-10*,11,1,62%*,i
CC1Cc2cc(S(=O)(=O)N3CCCC(C(=O)N4CCCCC4)C3)ccc2N1C(=O)C1CC1 (stereo not drawn),7,0,i,i,5,3,.,.
N#Cc1c(SCC(N)=O)nc(-c2ccccc2)c2c1CCCC2,10,0,i,i,-31,-13,.,.
CCOC(=O)Cc1csc(N/C(=N/S(=O)(=O)c2ccc(F)cc2F)c2ccccc2)n1,6,0,i,-6.8*,-2,10,63%*,i
COc1ccc(NC(=O)c2cccc(S(=O)(=O)N3CCN(C)CC3)c2)c(OC)c1,-2,1,i,i,-4,0,.,.
CCC(C)Nc1nc2c(c(=O)[nH]c(=O)n2C)n1CCCc1ccccc1 (stereo not drawn),.,0,i,i,2,15,.,.
CC(C)(C)c1ccc(C(=O)Nc2ccc(Oc3cccnc3)nc2)cc1,13,0,i,-5.2*,-10,30,i,i
Cc1cn([C@H](C(=O)NCCCCCCCCCCC(=O)N2CCN(C(=O)OC(C)(C)C)CC2)[C@@H](C)O)nn1,.,.,i,-6.8*,.,-20,60%*,i
CC(C)(C)NS(=O)(=O)c1ccc(NC(=O)Cc2ccccc2[N+](=O)[O-])cc1,26,0,i,i,-1,10,.,.
O=C(O)/C(=C\c1ccccc1OC(F)F)Sc1nnc(-c2ccc(F)cc2)o1,2,-1,i,-5.6*,-5,-19,31%*,i
O=S(=O)(Nc1nc2ccccc2s1)c1ccc(Cl)s1,69,0,i,-5.2*,-4,1,56%*,i
NC(=O)Cn1c(=O)n(CCCC(=O)NC2CCN(Cc3ccccc3)CC2)c(=O)c2ccccc21,14,0,i,-5.6*,-16,11,i,i
CCC1=NN2C(=N)/C(=C/c3ccc(OS(=O)(=O)c4ccccc4)cc3)C(=O)N=C2S1,30,0,i,i,-3,7,.,.
O=C(Nc1ccn(Cc2ccccc2)n1)c1ccc2c(c1)OCO2,20,3,i,i,0,-1,.,.
O=C(C[n+]1cccc2ccccc21)c1ccc(Cl)cc1,21,1,i,-8*,1,-130,37%*,i
Cc1ccc(N2C(=O)N(CC(=O)Nc3c(C)cc(C)cc3Cl)C(=O)C2C)cc1 (stereo not drawn),16,0,i,-5*,-12,13,i,i
Cn1c(CCC(=O)O)nc2cc(S(=O)(=O)N3CCCC3)ccc21,.,.,.,.,.,-6,.,.
C=CCN=C1CCCc2c1[nH]c1ccc(C)cc21,25,1,i,i,0,-6,.,.
SMILES,AI-2 QS mod,HIF activator,CHT PAM,CHT inh,Platelet DG rel,VLA-4 inh,CHT inh conf,HEK293 MPD ctr
CCOC(=O)CC(=O)Nc1nc2ccccc2s1,11,0,i,i,-7,28,.,.
O=C(O)c1ccc(-c2nc(-c3ccccc3Cl)cs2)cc1,17,1,i,-5.4*,23,15,40%*,i
COc1ccc(S(=O)(=O)Nc2ccc3cn[nH]c3c2)cc1C,9,0,i,i,2,-4,.,.
CC(=O)OC(C(=O)NC1CCCCC1)c1ccc(Cl)c(Cl)c1 (stereo not drawn),18,0,i,-11*,0,3,i,i
Cc1ccccc1/C=C/C(=O)NCC(=O)N1CCC(N(C)C2CCCCC2C)CC1 (stereo not drawn),15,0,i,-13*,-2,1,21%*,i
Cc1ccc(OC(C)C(=O)Nc2ccc(S(=O)(=O)Nc3nccs3)cc2)cc1 (stereo not drawn),61,0,i,i,-3,6,.,.
COc1ccccc1C(=O)NNC(=S)NC(=O)c1sc2ccccc2c1Cl,17,1,i,-6.6*,-5,-7,57%*,i
CC(=O)C1CCCN(C(=O)c2ccc3oc(CCc4ccccc4)nc3c2)C1 (stereo not drawn),4,1,i,i,-2,20,.,.
O=C(NNC(=S)NC(=O)c1ccccc1)c1ccc([N+](=O)[O-])cc1,?,0,i,i,0,-6,.,.
Cc1nn2c(N3CCN(CCO)CC3)c3c(nc2c1-c1ccccc1)CCCC3,25,.,i,-9*,.,33,31%*,i
CC(=O)Nc1ccc(NC(=O)c2ccccc2Sc2ccc([N+](=O)[O-])cc2Cl)cc1,65,0,i,i,0,4,.,.
O=C(C[n+]1cc(Br)cc2ccccc21)c1ccccc1,10,-1,i,-6.4*,10,-60,56%*,2.4*
CCCCCc1c2c(cc(O)c1C(=O)O)OC(=O)c1c(cc(OC)cc1C(=O)CCCC)O2,21,0,i,-5.3*,-1,-15,35%*,i
COc1cccc(OC)c1C(=O)NC(=S)NNC(=O)[C@H]1C[C@@H]1c1ccccc1,61,0,i,i,0,0,.,.
